Data reported in the supplement of paper PMC13380429.

Tested on: Vero E6 infected with SARS-CoV-2
Experiment: inhibition of SARS-CoV-2 cytopathic effect; higher = more antiviral protection, active = above 15
Details: 48 h

Measured: inhibition of SARS-CoV-2 cytopathic effect

CCCN(CC1CC1)c1nc(C)nc(Nc2c(Cl)cc(Cl)cc2Cl)c1Cl
inactive: 1 nM 4.5% | 8.33 nM 2.92% | 100 nM 1.63% | 833.33 nM 0.09% | 10000 nM 1.2%

O=C(O)CCCN1C(=O)c2cccc3cccc(c23)C1=O [isodibut]
inactive: 1 nM -4.53% | 8.33 nM -1.77% | 100 nM -4.8% | 833.33 nM -0.3% | 10000 nM -2.2%

NC1=NCC2c3ccccc3Cc3ccccc3N12 (stereo not given) [epinastine]
inactive: 1 nM -1.87% | 8.33 nM -1.14% | 100 nM 0.71% | 833.33 nM 7.29% | 10000 nM 1.93%

CCN(CC)CCO[C@H]1CC[C@@]2(C)C(=CC[C@@H]3[C@@H]2CC[C@]2(C)C(=O)CC[C@@H]32)C1
inactive: 1 nM 1.95% | 8.33 nM 2.95% | 100 nM 1.19% | 833.33 nM 3.83%
active: 10000 nM 19.6%

Cc1cccc(/C=N/Nc2cc(N3CCOCC3)nc(OCCc3ccccn3)n2)c1
active: 100 nM 26.8% | 833.33 nM 20.4% | 10000 nM 19.1%
inactive: 1 nM 0.81% | 8.33 nM 1.56%

O=S(=O)(O)c1ccc(O)cc1 [4-phenolsulfonic-acid]
inactive: 1 nM -2.47% | 8.33 nM 0.25% | 100 nM 0.79% | 833.33 nM -2.18% | 10000 nM -0.48%

C[C@@H](N)[C@H]1CC[C@H](C(=O)Nc2ccncc2)CC1
inactive: 1 nM -2.16% | 8.33 nM -4.44% | 100 nM -2.01% | 833.33 nM 2.02% | 10000 nM -3.54%

CC(C)(C)c1[nH]cnc1/C=c1\[nH]c(=O)/c(=C/c2ccccc2)[nH]c1=O [plinabulin]
inactive: 1 nM 0.88% | 8.33 nM 3.39% | 100 nM -1.75% | 833.33 nM 0.24% | 10000 nM 2.48%

CC(C)Cc1ccc([C@@H](C)C(=O)NCCO)cc1 (racemic) [mabuprofen]
inactive: 1 nM -1.95% | 8.33 nM -2.13% | 100 nM -0.66% | 833.33 nM -0.72% | 10000 nM -4.85%

CC1(C)S[C@@H]2[C@H](NC(=O)[C@H](NC(=O)N3CCN(S(C)(=O)=O)C3=O)c3ccccc3)C(=O)N2[C@H]1C(=O)O [mezlocillin]
inactive: 1 nM -0.34% | 8.33 nM 0.68% | 100 nM -1.11% | 833.33 nM -0.82% | 10000 nM 0.79%

CCc1ccc(Cc2ccc3c(c2)[C@]2(OC3)O[C@H](CO)[C@@H](O)[C@H](O)[C@H]2O)cc1 [tofogliflozin]
inactive: 1 nM -0.25% | 8.33 nM 0.93% | 100 nM 0.26% | 833.33 nM 1.52% | 10000 nM -0.4%

CC(=O)OCC1=C(C(=O)O)N2C(=O)[C@@H](NC(=O)CCCC(N)C(=O)O)C2SC1 (stereo not given in full) [cephalosporin-c-zn]
inactive: 1 nM -4.01% | 8.33 nM -0.13% | 100 nM -2.05% | 833.33 nM 3.87% | 10000 nM 1.87%

C[C@@H]1CCO[C@H]2Cn3cc(C(=O)NCc4ccc(F)cc4F)c(=O)c(O)c3C(=O)N12 [dolutegravir]
inactive: 1 nM -0.6% | 8.33 nM 1.42% | 100 nM 4% | 833.33 nM 1.93% | 10000 nM 4.1%

Cn1cc(C2=C(c3cn(C4CCN(Cc5ccccn5)CC4)c4ccccc34)C(=O)NC2=O)c2ccccc21 [enzastaurin]
inactive: 1 nM 0.18% | 8.33 nM 1.89% | 100 nM 1.4% | 833.33 nM 1.31% | 10000 nM 3.94%

COc1ccc(-c2c(C)c(C(=O)NN3CCCCC3)nn2-c2ccc(Cl)cc2Cl)cc1
inactive: 1 nM -1.3% | 8.33 nM -1.23% | 100 nM -5.55% | 833.33 nM -3.38% | 10000 nM -1.1%

CN1C(=O)N(c2ccc(C#N)c(C(F)(F)F)c2)C(=O)[C@]1(CO)c1ccccc1 [GLPG0492-R-enantiomer]
inactive: 1 nM 2.05% | 8.33 nM 2.68% | 100 nM 0.3% | 833.33 nM 1.61% | 10000 nM 2.02%

CN[C@@H](C)C(=O)N[C@H]1CCCC[C@H]2CC[C@@H](C(=O)N[C@@H](c3ccccc3)c3cn(CCCCc4ccc(CCCCn5cc([C@@H](NC(=O)[C@@H]6CC[C@@H]7CCCC[C@H](NC(=O)[C@H](C)NC)C(=O)N76)c6ccccc6)nn5)cc4)nn3)N2C1=O
inactive: 1 nM -2.38% | 8.33 nM -0.21% | 100 nM -2.09% | 833.33 nM -4.99% | 10000 nM -13.1%

C[C@H]1CNCCCN1S(=O)(=O)c1cccc2cncc(F)c12 [ripasudil]
inactive: 1 nM -0.82% | 8.33 nM 0.41% | 100 nM -1.45% | 833.33 nM -1.5% | 10000 nM -5.58%

COc1ccncc1C(=O)NC(=O)Nc1ccc(-c2ccccc2)c(C(F)(F)F)c1 [S1P1-agonist-III]
inactive: 1 nM -0.34% | 8.33 nM -0.01% | 100 nM -0.43% | 833.33 nM -0.2% | 10000 nM -2.64%

O=C(N[C@H]1CN2CCC1CC2)c1cc2cccc(Cl)c2s1
inactive: 1 nM -0.49% | 8.33 nM -1.25% | 100 nM 2.35% | 833.33 nM -1.74% | 10000 nM -7.63%

O=C(O[C@@H]1Cc2c(O)cc(O)cc2O[C@@H]1c1ccc(O)c(O)c1)c1cc(O)c(O)c(O)c1 [epicatechin-gallate-(-)]
inactive: 1 nM -1.08% | 8.33 nM 3.11% | 100 nM 5.77% | 833.33 nM 3.37% | 10000 nM -0.51%

CC[C@H]1CN2CC[C@H]1C[C@@H]2[C@@H](O)c1ccnc2ccc(OC)cc12 [hydroquinidine]
inactive: 1 nM 2.34% | 8.33 nM 3.2% | 100 nM 0.81% | 833.33 nM 2.84% | 10000 nM 1.57%

CC(C)OC(=O)N1CCC(Oc2ncnc3c2cnn3-c2ccc(S(C)(=O)=O)cc2F)CC1
inactive: 1 nM -4.65% | 8.33 nM -1.23% | 100 nM 2.78% | 833.33 nM -0.97% | 10000 nM -1.25%

CC[C@]12C=CCN3CC[C@@]4(c5cc([C@@]6(C(=O)OC)C[C@@H]7C[C@@H](C(C)(F)F)CN(Cc8c6[nH]c6ccccc86)C7)c(OC)cc5N(C)[C@H]4[C@@](O)(C(=O)OC)[C@@H]1OC(C)=O)[C@@H]32 [Vinflunine Ditartrate]
inactive: 1 nM 3.38% | 8.33 nM 3.35% | 100 nM 2.91% | 833.33 nM -2.99% | 10000 nM -3.92%

CN1CCN(c2ccc3ccccc3n2)CC1 [N-methylquipazine]
inactive: 1 nM 0.97% | 8.33 nM -1.57% | 100 nM 0.41% | 833.33 nM -1.31% | 10000 nM -0.19%

O=C1c2ccccc2-n2c1nc1ccccc1c2=O [tryptanthrin]
inactive: 1 nM 3.12% | 8.33 nM -0.23% | 100 nM 0.33% | 833.33 nM 0.62% | 10000 nM 0.39%

CCC(=O)O[C@]1(C(=O)CO)CC[C@H]2[C@@H]3CCC4=CC(=O)CC[C@]4(C)[C@H]3CC[C@@]21C
inactive: 1 nM 0.99% | 8.33 nM 0.06% | 100 nM -0.33% | 833.33 nM 1.21% | 10000 nM 2.45%

C[C@@H](Nc1cc(F)cc(F)c1)c1cc(C(=O)N(C)C)cc2c(=O)cc(N3CCOCC3)oc12
inactive: 1 nM -3.44% | 8.33 nM -2.8% | 100 nM -5.04% | 833.33 nM 1.19% | 10000 nM -4.12%

O=C(Nc1ccccc1)N1CCC(Cc2cnc3ccccc3c2)CC1
inactive: 1 nM -0.99% | 8.33 nM -0.47% | 100 nM 0.72% | 833.33 nM -0.2% | 10000 nM -1.47%

CCOCC(O)COc1ccc(NC(=O)CC[S+](C)C)cc1 (stereo not given) [suplatast]
inactive: 1 nM 2.01% | 8.33 nM -0.4% | 100 nM -0.49% | 833.33 nM 0.97% | 10000 nM 0.31%

CC(C)(O)CC(=O)NCCn1ccc2ncnc(Nc3ccc(Oc4cccc(C(F)(F)F)c4)c(Cl)c3)c21
inactive: 1 nM 4.78% | 8.33 nM 7.81% | 100 nM 3.51% | 833.33 nM -7.39% | 10000 nM -14.1%

O=C1NC(=O)/C(=C/c2cccc(C(F)(F)F)c2)S1
inactive: 1 nM 0.25% | 8.33 nM 2.25% | 100 nM 1.98% | 833.33 nM -0.59% | 10000 nM -1.22%

COc1ccc2cc1Oc1ccc(cc1)C[C@H]1c3cc(c(OC)cc3CCN1C)Oc1c(OC)c(OC)cc3c1[C@H](C2)N(C)CC3 [tetrandrine]
active: 10000 nM 69.3%
inactive: 1 nM -2.72% | 8.33 nM -0.14% | 100 nM -1.04% | 833.33 nM -2.19%

CCC1(c2ccc(N)cc2)CCC(=O)NC1=O (stereo not given) [aminoglutethimide]
inactive: 1 nM -0.9% | 8.33 nM 2.8% | 100 nM 3.28% | 833.33 nM 2.95% | 10000 nM 2.93%

c1cnc2c([O][Ga]([O]c3cccc4cccnc34)[O]c3cccc4cccnc34)cccc2c1 [gallium-triquinolin-8-olate]
inactive: 1 nM -0.23% | 8.33 nM 1.56% | 100 nM -0.49% | 833.33 nM 4.98% | 10000 nM 3.63%

CCCN[C@@H]1CCc2c(OC)cccc2[C@@H]1C
inactive: 1 nM -1.51% | 8.33 nM -1.5% | 100 nM -0.05% | 833.33 nM -0.17% | 10000 nM -3.49%

Cc1cc(-c2nncc3c(C(C)(C)C)c(OCc4ncnn4C)nn23)no1
inactive: 1 nM 1.59% | 8.33 nM -1.07% | 100 nM 0.62% | 833.33 nM -3.08% | 10000 nM -1.02%
